Measured values: publication PMC4336329 (PLoS ONE, 2015)
Screen size: about 310,000 compounds; about 14,000 (4.5%) showed an effect of 50% or more. Effects have a minus sign here. Shown is part of a subset that was picked to be rich in strong results.

Target: human ether-à-go-go-related gene (hERG) potassium channel (human, UniProt Q12809)
Assay: primary screen, population patch clamp on CHO cells stably expressing hERG; higher = less effect of the substance
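Note: peak tail current of the secondary pulse compared with the same well before compound.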

Sequence of human ether-à-go-go-related gene (hERG) potassium channel (Q12809 whole entry, looked up): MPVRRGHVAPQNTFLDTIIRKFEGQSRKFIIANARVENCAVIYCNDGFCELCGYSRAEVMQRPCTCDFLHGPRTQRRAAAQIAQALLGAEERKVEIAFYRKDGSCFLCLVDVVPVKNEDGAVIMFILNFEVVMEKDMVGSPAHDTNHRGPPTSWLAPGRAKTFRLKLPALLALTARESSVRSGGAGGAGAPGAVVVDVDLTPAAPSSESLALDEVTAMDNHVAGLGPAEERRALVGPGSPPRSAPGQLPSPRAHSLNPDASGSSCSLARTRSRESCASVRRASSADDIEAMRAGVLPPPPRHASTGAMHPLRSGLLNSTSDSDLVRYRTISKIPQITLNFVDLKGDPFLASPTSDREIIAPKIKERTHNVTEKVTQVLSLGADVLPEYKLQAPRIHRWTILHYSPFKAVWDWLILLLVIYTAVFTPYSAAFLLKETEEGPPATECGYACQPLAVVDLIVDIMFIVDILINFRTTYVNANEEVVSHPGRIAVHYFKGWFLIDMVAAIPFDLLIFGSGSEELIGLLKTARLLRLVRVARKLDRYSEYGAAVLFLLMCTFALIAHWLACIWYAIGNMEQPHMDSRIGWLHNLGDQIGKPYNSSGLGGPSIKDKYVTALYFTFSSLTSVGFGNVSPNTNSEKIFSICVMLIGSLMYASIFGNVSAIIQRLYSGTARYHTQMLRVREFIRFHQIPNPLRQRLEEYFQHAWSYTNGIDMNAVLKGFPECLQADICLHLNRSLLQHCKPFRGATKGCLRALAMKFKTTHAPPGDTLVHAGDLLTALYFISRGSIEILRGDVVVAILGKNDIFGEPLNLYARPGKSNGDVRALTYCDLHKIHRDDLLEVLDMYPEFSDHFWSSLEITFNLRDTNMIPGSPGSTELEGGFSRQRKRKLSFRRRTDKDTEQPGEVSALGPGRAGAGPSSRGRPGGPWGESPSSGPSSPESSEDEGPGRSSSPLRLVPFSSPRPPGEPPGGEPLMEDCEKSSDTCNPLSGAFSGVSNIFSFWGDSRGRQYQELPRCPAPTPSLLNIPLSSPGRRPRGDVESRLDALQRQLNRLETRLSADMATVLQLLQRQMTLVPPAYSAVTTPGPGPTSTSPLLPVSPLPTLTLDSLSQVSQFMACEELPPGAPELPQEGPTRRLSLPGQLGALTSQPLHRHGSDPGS

| SMILES | hERG current change (%, negative = inhibition) at 10uM [%] |
| --- | --- |
| O=C(Nc1ccc2c(c1)CCC2)Nc1ccccc1F | -61.6 |
| COc1cc(NC(=S)N2CCN(C/C=C/c3ccccc3)CC2)cc(OC)c1 | -10.7 |
| CCN1/C(=C/c2ccc3cc(C)ccc3[n+]2CC)Sc2ccc3sccc3c21.[I-] | -44.5 |
| Cc1ccc(NC(=S)N=Nc2c(O)[nH]c3ccccc23)cc1 | 9.41 |
| COc1cccc(C2=NOC(C(=O)Nc3ccc(OC)c(OC)c3)C2)c1 (centres unmarked) | -11.8 |
| O=C(CCC1CCCN(Cc2cccc(Cl)c2)C1)NCc1ccccc1F (centres unmarked) | -50.9 |
| COc1cccc2c3c(c(C)nc12)CC(C)O3 (centres unmarked) | -21.9 |
| Cc1ccc(C2NC(=O)c3c(sc(C)c3C)N2)c(O)c1 (centres unmarked) | -3.45 |
| CC1(C)Cc2cccc(OCC(=O)N3CCN(S(=O)(=O)c4ccccc4F)CC3)c2O1 | -14.6 |
| O=C(NCCN1CCOCC1)c1ccc(Cl)c(S(=O)(=O)N2CCOCC2)c1 | 13.1 |
| CSc1ccc(CN2CCN(C3CCCC3)C(CCO)C2)cc1 (centres unmarked) | -53.8 |
| Nc1cccc(S(=O)(=O)Nc2ccccc2)c1 | 25.5 |
| Cc1cccc(OCC(O)CN2C(C)(C)CC(O)CC2(C)C)c1 (centres unmarked) | -33.2 |
| COc1ccccc1N1CCN(C(=O)c2cc3cc(F)ccc3[nH]2)CC1 | 15.8 |
| O=C(CCc1ccccc1)NCc1ccccc1 | -8.04 |
| Cc1ccc(S(=O)(=O)Cn2nnnc2C(CC(C)C)N2CCC(C(N)=O)CC2)cc1 (centres unmarked) | -12.2 |
| Cc1cc(C(=O)Nc2cccnc2)on1 | -3.6 |
| CCc1nnc(NS(=O)(=O)c2ccc(N=Cc3c(C)[nH]n(-c4ccc(Cl)cc4)c3=O)cc2)s1 | 17.7 |
| CCOC(=O)c1cc(-c2ccccc2)nn1CC1CC(c2ccc(Cl)cc2)=NO1 (centres unmarked) | -16.2 |
| CCN(CC)S(=O)(=O)c1ccc2c(c1)c(=O)c(C(=O)NCCCN(C)c1ccccc1)cn2C | -12.2 |
| Cc1c(C(=O)N2CCN(c3ccc(F)cc3)CC2)sc2ncnc(N3CCN(c4ccccn4)CC3)c12 | -65.1 |

| SMILES | hERG current change (%, negative = inhibition) at 10uM [%] |
| --- | --- |
| COc1cc(C2NC(=O)NC(c3ccccc3)=C2C(C)=O)ccc1OCC#N (centres unmarked) | -8.43 |
| CCn1c(N2CCN(S(=O)(=O)c3ccccc3C(F)(F)F)CC2)nc2ccccc21.Cl | -39.6 |
| COc1ccc(N2CCN(c3cc(C)nc4ccc(OC)cc34)CC2)cc1 | -69.1 |
| O=C(CCn1c(=O)[nH]c2ccsc2c1=O)N1CCN(c2cccc(Cl)c2)CC1 | -52.3 |
| C=CCN(CC=C)c1nc2ccccc2nc1C(C#N)C(=O)OCCOC (centres unmarked) | -29.8 |
| Cc1[nH][nH]c(=O)c1C(c1ccc(-c2cccc(C(=O)O)c2)o1)c1c(C)[nH][nH]c1=O | 19.2 |
| COc1cccc(N(C(=O)c2snc(C(N)=O)c2N)C(C(=O)NCC2CCCO2)c2ccc3ncccc3c2)c1 (centres unmarked) | -16.8 |
| CN(C)P(=O)(NC(=O)c1cccn1C)N(C)C | 47.3 |
| CCc1sc(C(=O)N2CCC3(CC2)OCCO3)cc1Br | -7.08 |
| O=C(/C=C/c1ccccc1Cl)N(Cc1cccs1)C1CCS(=O)(=O)C1 (centres unmarked) | -31.5 |
| Cc1ccc(OCCCN2CCCC2)c(C)c1.O=C(O)C(=O)O | -27.2 |
| COc1ccc(CNc2ccc(-c3ccccc3OC)nn2)cc1 | -13.1 |
| CNC(=S)Nc1cc(Cl)ccc1Oc1ccccc1 | -6.86 |
| CC(C)(C)NC(=O)c1ccc2c(c1)N(CC(=O)NC1CCCC1)C(=O)C(C)(C)O2 | 8.72 |
| CCOc1ncccc1C(=O)NCCCSc1ccccc1 | -35.9 |
| CC(C)C(=O)NC(=S)/C=C1/N(C)c2ccccc2C1(C)C | -1.42 |
| Cc1nn(C)c(C)c1S(=O)(=O)N(CC(=O)NCCN1CCOCC1)c1ccc(C(C)C)cc1 | -2.41 |
| COc1ccc(CCNC(=O)/C(=C/c2cccnc2)NC(=O)c2ccccc2)cc1 | -47.2 |
| Cc1ccc2c(c1)nnn2C1CCN(S(=O)(=O)c2cccc(S(=O)(=O)N(C)C)c2)CC1 | -16.7 |
| CCOC(=O)[C@@H]1[C@H]2COc3cc(OC)ccc3[C@@H]2N2C(=O)N(c3ccc(C(F)(F)F)cc3)C(=O)[C@]12C | 15.1 |
| c1ccc2[nH]c(N3CCOCC3)nc2c1 | 8.82 |

| SMILES | hERG current change (%, negative = inhibition) at 10uM [%] |
| --- | --- |
| Cc1ccccc1N1CCN(CCC(=O)Nc2ccc(F)cc2)CC1 | -67.5 |
| CCC(Oc1ccccc1)C(=O)NC1CCCCCC1 (centres unmarked) | -0.406 |
| O=C(CCc1nnc2ccc(NCc3ccccc3Cl)nn12)N1CCC2(CC1)OCCO2 | -67.7 |
| Cc1ccc(-c2c[n+](CC(=O)Nc3nc(-c4ccccc4)cs3)c3n2CCC3)cc1.[Cl-] | -54.9 |
| Cc1ccc(C2CC(=O)N(c3ccc(F)cc3)C3=C2C(=O)CCC3)cc1 (centres unmarked) | 0.885 |
| Cc1c(C)n(C)c2ccc([N+](=O)[O-])cc12 | -4.04 |
| CCN(CC1CCCO1)C(=O)c1cc(COc2ccccc2SC)on1 (centres unmarked) | -85.6 |
| CCc1ccc(C(=O)/C=C/NCc2ccc(F)cc2)cc1 | -4.74 |
| CCC(C)(C)NC(=O)CN(Cc1cccs1)C(=O)CCC(=O)Nc1nccs1 | -36.6 |
| CC(=O)c1cccc(N(CC(=O)Nc2ccc(S(=O)(=O)N3CCOCC3)cc2)S(C)(=O)=O)c1 | 8.48 |
| O=C(C[n+]1ccc2ccccc2c1)c1ccccc1.[Br-] | -22.5 |
| Cc1cc2nc(-c3ccc(SCC(=O)N4CCN(C(=O)c5ccco5)CC4)nc3)[nH]c2cc1C | 2.64 |
| COc1ccc(NC(=S)NCCN2CCOCC2)cc1 | 21.7 |
| CCN(CCCNC(=O)CSc1cc(=O)n(C)c2cc(Cl)ccc12)Cc1ccccc1 | -58.8 |
| Cc1cccc(C)c1NC(=O)C(NC=O)c1ccccc1Cl (centres unmarked) | 0.855 |
| COc1ccc(NC(=O)C(NC(=O)CC2NC(=O)NC2=O)c2ccccc2)cc1 (centres unmarked) | -2.49 |
| Cc1ccccc1CN1C[C@@H]2C[C@@H](c3cn(C)nc3-c3ccccc3)N3CCC[C@@]23C1=O | 3.15 |
| O=C(CSCc1ccc([N+](=O)[O-])cc1)N/N=C/c1cccnc1 | -60.2 |
| CCN1CCN(c2ccc(NC(=O)c3ccco3)cc2Cl)CC1 | -4.06 |
| Cc1cc(C)c(S(=O)(=O)NCc2cccnc2)c(C)c1 | -2.97 |
